Source: PubChem (The Scripps Research Institute Molecular Screening Center)
This is a sample that favours compounds with a hit; in the whole collection about 4.8% have one here.
DAX1 inh-1 – inhibits human nuclear receptor DAX1. P51843. HEK293 Gal4-DAX1 luciferase reporter, luminescence. inhibition, % at 6.75 µM. hit rate 0.99% among 340,000. AID 504766;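 active means inhibition above the mean over all tested compounds plus 3 SD, cut at about 4.2% in these data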;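 further: 0% = DAX1-transfected cells with DMSO and 100% = empty-vector control cells with DMSO; inhibition shows as a rise in luminescence from relieved DAX1 repression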
Target sequence (P51843 207-470 limits assumed): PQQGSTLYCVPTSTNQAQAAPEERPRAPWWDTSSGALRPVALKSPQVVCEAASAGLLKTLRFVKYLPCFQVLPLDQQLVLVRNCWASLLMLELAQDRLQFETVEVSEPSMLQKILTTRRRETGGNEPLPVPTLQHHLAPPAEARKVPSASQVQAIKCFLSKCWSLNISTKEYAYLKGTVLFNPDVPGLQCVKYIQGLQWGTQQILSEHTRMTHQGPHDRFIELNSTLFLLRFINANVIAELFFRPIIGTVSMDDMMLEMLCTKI
SMARCA2 act – increases SMARCA2 function in MMTV reporter cells. activation, % at 9.1 µM. hit rate 1% among 370,000. MG213 cells, MMTV-luciferase reporter, dexamethasone, overnight; in the data active means activation above about 7.8%;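 further: 0% = vehicle wells and 100% = reference activator wells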
ssDAF12 agonist – activates DAF-12 receptor from parasite S. stercoralis. AID 652126. hit rate 1% among 370,000. HEK293 ssDAF-12/GRIP1 lit1-tk-luc reporter, luminescence; % of 3 µM dafachronic acid response. activation, % at 6.8 µM;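 active means activation above the mean over all tested compounds plus 3 SD, cut at about 0.9% in these data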;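 further: 0% = DMSO-only wells and 100% = 3 µM delta7-dafachronic acid wells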
hcDAF-12 act – activates DAF-12 receptor from parasite H. contortus; HEK293 hcDAF-12 lit1-tk-luc reporter, luminescence; 0% DMSO, 100% Δ7-dafachronic acid; activation, % at 6.8 µM; hit rate 1.4% among 370,000; AID 652067;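 active means activation above the mean of all tested compounds plus 3 SD, cut at about 5.5% in these data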;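 further: 100% = response to 3 µM Δ7-dafachronic acid high control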
hgDAF12 agonist – activates the H. glycines DAF-12 receptor ligand-binding domain | HEK293 GAL4-hgDAF12 UAS-luciferase reporter, agonist luminescence; normalized to butyrate control | AID 687014 | activation, % at 6.8 µM | hit rate 1.8% among 370,000;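 active means activation above a cutoff set at the mean of all screened compounds plus 3 SD, cut at about 10% in these data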;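 further: 0% = DMSO wells and 100% = sodium butyrate wells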
DAX1 inh-2 – inhibitors of DAX1 repression of SF-1 activated StAR promoter. inhibition, % at 6.8 µM. HEK293T StAR-luciferase reporter, SF-1/DAX-1 repression relief. hit rate 1.1% among 370,000;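 active means inhibition above the mean over all tested compounds plus 3 SD, cut at about 3.6% in these data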;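 further: 0% = DAX-1 cells with DMSO and 100% = cells lacking DAX-1 with DMSO; higher inhibition means more luminescence from relief of DAX-1 repression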
The depositor's hits bear a star; · = no result given; ! = not confirmed by another sample.

SMILES | DAX1 inh-1 | SMARCA2 act | ssDAF12 agonist | hcDAF-12 act | hgDAF12 agonist | DAX1 inh-2
CC1=Nc2ccccc2/C1=C/c1c(O)n(C)c(=O)[nH]c1=O | 3 | -2 | 1 | 6.4* | 2 | 0
Cc1ccccc1-n1c(O)c(/C=C2/C(c3ccccc3)=Nc3ccccc32)c(=O)[nH]c1=O | -1 | 3 | -1 | 1 | 0 | -2
Cc1cc(C)[n+](CCCC[n+]2c(C)cc(C)cc2C)c(C)c1 | 0 | 1 | -1 | 1 | -2 | 0
Cc1ccc(C(O)P(=O)(Oc2ccccc2)Oc2ccccc2)cc1 (stereo not drawn) | 0 | 0 | -1 | -1 | 0 | 0
O=C(Cc1c[nH]c2ccccc12)NNCc1ccc(N(CCCl)CCCl)cc1 | 1 | -4 | 49* | 4 | 1 | -1
CCN1CCN(c2ncnc3ccc(Br)cc23)CC1 | 4.4* | -3 | -1 | -1 | 5 | 0
O=c1[nH]c(=O)n(Cc2ccccc2)c(O)c1/C=C1\C=Nc2ccccc21 | 0 | 1 | -1 | 4 | 0 | 0
COC(=O)C1=C(c2ccc(C(C)=O)cc2)C[C@@H]2CC[C@H]1N2C(=O)N1CCC(O)CC1 | 2 | 0 | -1 | -1 | 1 | 0
COc1ccccc1-n1c(O)c(/C=N/N2CCCCC2)c(=O)n(-c2ccccc2OC)c1=S | 0 | -1 | -1 | -1 | 1 | 0
COC(=O)C1=C(c2ccc(S(C)(=O)=O)cc2)C[C@@H]2CC[C@H]1N2C(=O)NC1CCCCC1 | 0 | 1 | -1 | 1 | 0 | 0
O=c1[nH]c(=S)[nH]c(O)c1N=Nc1ccc(OC(F)F)cc1 | 4.4* | 3 | 0 | 1 | 4 | 2
CN(C)C(=O)Oc1ccc(C(=O)c2ccccc2)cc1 | 0 | 7.9* | -1 | 3 | 6 | 1
O=c1cccc2n1CC1CC2CN(c2nc(N3CCCCC3)nc(N3CCCCC3)n2)C1 (stereo not drawn) | 0 | -4 | -1 | 2 | 0 | 0
O=c1[nH]c2ccccc2o1 | 1 | 2 | -1 | -1 | -2 | 0
CN(C)C(=O)Oc1ccc(OC(=O)N(C)C)cc1 | 0 | 4 | -1 | 0 | 2 | 0
O=C(CN1CCCCC1)c1ccc2c(c1)OCO2 | 5.6* | 7 | 0 | 0 | 1 | 0
CC1OC(OC2C(O)CC(OC3C(O)CC(OC4CCC5(C)C(CCC6C5CCC5(C)C(C7=CC(=O)OC7)C(O)CC65O)C4)OC3C)OC2C)CC(O)C1O (stereo not drawn) | -4 | 1 | -2 | 3 | -9 | 16*
CC(C)(C)n1nnnc1C1CN=C(c2ccccc2)c2cc(Cl)ccc2N1 (stereo not drawn) | · | -3 | -1 | -2 | 2 | 0
CC(=O)Nc1ccc(OC(=O)N(C)C)cc1 | 0 | -2 | -1 | -1 | 1 | 1
CCCC1C(C#N)=C(N)Oc2c1c(=O)oc1ccccc21 (stereo not drawn) | 4.6* | 1 | -1 | -2 | 1 | 1
c1ccc2c(CNC3CCCCCC3)c[nH]c2c1 | -1 | 3 | 0 | 5.7* | 0 | 0
COc1ccccc1N1CCN(Cc2ccc(F)cc2)CC1 | 0 | -3 | -1 | -1 | 0 | 0
COc1ccc2c3c([nH]c2c1)C(C)NCC3 (stereo not drawn) | -1 | 1 | -1 | 2 | -1 | 0
CCCCC(=O)N/N=C/c1c(O)n(-c2cccc3ccccc23)c(=O)[nH]c1=O | 1 | -6 | -1 | 4 | 1 | 0
CCCCn1c(O)c(C(=O)/C=C/c2c[nH]c3ccccc23)c(=O)[nH]c1=O | 1 | 1 | -1 | 6.0* | -2 | 0
SMILES | DAX1 inh-1 | SMARCA2 act | ssDAF12 agonist | hcDAF-12 act | hgDAF12 agonist | DAX1 inh-2
O=C(c1cc(Cl)cc(Cl)c1)N1Cc2ccccc2-n2nncc2C1 | 0 | -2 | -1 | 0 | 2 | 2
CC(Cc1ccccc1)NC(=O)NC(C)Cc1ccccc1 (stereo not drawn) | 1 | 4 | 0 | 2 | 13* | 2
COc1ccc(NC(=S)NC(NC(=O)CF)C(Cl)(Cl)Cl)cc1[N+](=O)[O-] (stereo not drawn) | 4.6* | -2 | -2 | -1 | 4 | 0
O=C(Nc1ccccc1)c1c(O)c2c(n(Cc3ccco3)c1=O)CCCC2 | 4.3* | -3 | 0 | 5 | 2 | 0
COc1cc(C2c3cc4c(cc3CC3COC(=O)C32)OCO4)cc(OC)c1O (stereo not drawn) | -1 | -3 | -1 | -1 | -4 | 4.2*
COc1ccc2[nH]c3c(c2c1)CCNC3C (stereo not drawn) | 2 | -2 | 0 | 5.7* | -1 | -1
Cn1cc(C=C2C(=O)NC(=O)NC2=O)c2ccccc21 | 0 | 2 | 0 | 5 | 0 | 0
C=CCCC[C@@H]1OC(=O)CNC(=O)C([C@@H](C)CC)NC(=O)[C@@H]2CCCN2C(=O)C([C@@H](C)CC)OC(=O)[C@H](Cc2ccccc2)N(C)C(=O)[C@H](C(C)C)NC(=O)C1(C)C (stereo partly drawn) | · | -4 | -1 | -1 | -2 | 0
CC/C(=N\Nc1cccc2ccccc12)c1c(O)[nH]c(=O)[nH]c1=O | -3 | -2 | 1.3* | 2 | 1 | -1
C/C=C/CC#N | 0 | -4 | -1 | -2 | -1 | 1
O=C(CN1CCCCC1)c1cccc(Br)c1 | 1 | 0 | -1 | -1 | -1 | 0
CC(=O)C1=C(C)OC(N)=C(C(=O)OC(C)C)C12C(=O)Nc1ccccc12 (stereo not drawn) | 0 | 0 | -1 | 6.2* | 1 | 0
Cc1ccc2[nH]c(C)c(CCNCc3cccnc3)c2c1 | 0 | -1 | 1.0* | -1 | -1 | 0
COc1ccc(NC2(C#N)CCCCC2)cc1 | 2 | -1 | -1 | 0 | 3 | 0
CCC(C)C1NC(=O)C2CCCN2C(=O)C(CC(C)C)OC(=O)CCNC(=O)C(C)N(C)C(=O)C(C(C)C)N(C)C1=O (stereo not drawn) | 0 | 7 | -1 | -2 | -9 | 3.7*
CC(=O)NC(C)Cc1ccccc1 (stereo not drawn) | 0 | 1 | -1 | 0 | -1 | 0
COc1ccc(-c2cc(=NCCCCCC(=O)O)c3cc(C)ccc3o2)cc1 | 1 | 3 | -1 | 2 | 11*! | 2
O=C(O)Cn1cc(/C=C2\C(=O)NC(=O)N(c3ccc(Br)cc3)C2=O)c2ccccc21 | -1 | -5 | 1.2* | 5.6* | 3 | 0
CNC(=O)c1cccn(Cc2ccc(C(F)(F)F)cc2)c1=O | 1 | -3 | 2.4* | 0 | -4 | -1
CCCCn1c(=O)c(C(=O)NCCc2ccccc2)c(O)c2ccccc21 | 5.1* | -2 | -2 | -2 | 1 | 0
